B1: ENSMUSG00000029636.202|Wasf3|244:248 (ssRNA)
RNA: GGGAGUUCUACAGUCCGACGAUCGCUUCGAUAUCCGCAUGCUAACCAAAUGGCGAUUCCAUAGUCCUGGCUGAGGCAGGGGCUCAAAGUCCAGUGUCUGCUUUGCAAUUCUGGAAGGACAGCUGCUUAUUUAAAUAAGUCUGUGAUAUCCGCAGGCUUGGGUUACAGGGAGGACCUUGCAGAGGGACCAGGACACUGCCUUCCCUUAGGUGCAUUAUUUACGUGGCCUGCAGCUCUUAAUAUCUCUCACUGUUUAUGAAAAGAAAGAUUCAGAUCCGGGGUGACAUACACACAGUUGACAGGGCUCUUGCGGUCGCACUAGUGUGGAAUUCUCGGGUGUCAAGG
B2: ENSMUSG00000061578.835|Ksr2|29:33;71:75;146:150 (ssRNA)
RNA: GGGAGUUCUACAGUCCGACGAUCGCUUCGAUAUCCGCAUGCUAAAGGGCUCAGUCCAUAGCUGCCUGACUCACACAUUCUAGGCCUUUCUUGAGGCAAGUGUUCAUCAUGAUACACACAGGGUGAGGAGGAGUUUCUUCAUGGCAAACAGGAAGCAAAGAGCAAUACAGGAAAAGGUCAGGGGUGAGAACACACAUUGCCACUUCCUCCAGCUAGGACCUUUGAGCAUCACAUUGUGAAGCCAUCCAGGGACUUGGGGGUUAGGUCAGAGGUAUCAAUACAUCUCCGGAAACAUCGUCACAGACUCUUGCGGUCGCACUAGUGUGGAAUUCUCGGGUGUCAAGG
B3: ENSMUSG00000004113.468|Cacna1b (ssRNA)
RNA: GGGAGUUCUACAGUCCGACGAUCGCUUCGAUAUCCGCAUGCUAGCAAAAAUUUAUAUUUAACAGUGUUGAGAGAGAGAGAGAGAGAGCGAGAGAGAGAGAGAUCCAGUCAUGCAACACAAAUGGGAUCUACUUUUAAACAACAGUCCUUUGACUAGUUUGCUGCCUGAAUAAUAUUUACAAACUAAACUUUGGAUUCUGCUCUUGUUUCUACAAUGAUUUUUUGUAUAAAGCAAAGUCCUUGGAUUAAAUAAAAACAACCCAAAAAAAAAAUCAAAAUCAAAACCCAGGAUGCAACUGGGUGACUCUUGCGGUCGCACUAGUGUGGAAUUCUCGGGUGUCAAGG
B4: ENSMUSG00000058297.109|Spock2|57:62 (ssRNA)
RNA: GGGAGUUCUACAGUCCGACGAUCGCUUCGAUAUCCGCAUGCUAUGUACACACAGCAAGGCUUACUAUCCGUCUCCUGACAUCCGAAGAGCUCGUCGCAGCACACACUAAUGGCCCUUGGGCUGCACGUGGUUAAGCAUAGCUGUCUCUGUGGCCCAACACAAAGAGGUAAACUUACUUAAAACACAGGGGUUUUGUUGCUGUUUGUUUUUUGUUAGUUUGUUUGUUGAUAAUUGGAUUGAGGAGUUAAUCCUCUGUCACAAUGUCAAAAGCAUGGACAUCCCUGAUAGAUUAUCUCUCAACCUCUCUUGCGGUCGCACUAGUGUGGAAUUCUCGGGUGUCAAGG
B5: ENSMUSG00000028439.270|Fam219a|220:224 (ssRNA)
RNA: GGGAGUUCUACAGUCCGACGAUCGCUUCGAUAUCCGCAUGCUAAGCUGAGGCUGUAGCUCAGUGAGAUGGUGGCUCUCCCAUGGCUGAAGACAAGUGCAAGCAGAGAGAGCCUCAGGCUGCUGGGCCUCGGACCCACGAGCCUCCUCUCACUGAGCCAGUGCGGCCAGAGUGUCUCUCCUUCAGGCGCCCCACAUGCCAGCAUUUCCACCCUCUGGAUUCUCCUCACAUGUCACUCUCCAGGUGCCGGGGCCUAGAGUGGGCCACACAGAAGGAGGAGUGGGGCUGUUGGCUUAGGAAGGGAACUCUUGCGGUCGCACUAGUGUGGAAUUCUCGGGUGUCAAGG
B6: ENSMUSG00000061578.426|Ksr2 (ssRNA)
RNA: GGGAGUUCUACAGUCCGACGAUCGCUUCGAUAUCCGCAUGCUAGACCACUGACCCGUCCAGACCCUCGCUUCUUACAAUGCCUCUUCUUCUGCCAGACCAGCCACCUGCCCCACUAACACCAAAUGGCUUCUGUCCCUGCUUCACGUUGCAAAUCCUUCAAGACAGAAGUUUCAGAGGGGAUAGUUCCUUCUAACCUUGUACUGGGACAUCAUCUAUGUCCCCAUCCCCAGAGCUGAAUUAGAGACACCAAGUAGCCUCUUGGGUUGUUUUGUGGGGUGUUCCCCUUGCUGGUCAAAGGAGUGCUCUUGCGGUCGCACUAGUGUGGAAUUCUCGGGUGUCAAGG
B7: ENSMUSG00000058297.310|Spock2 (ssRNA)
RNA: GGGAGUUCUACAGUCCGACGAUCGCUUCGAUAUCCGCAUGCUAGCAGCUAGCUACUGGGGACCUUGUGCUGAGGCUUCCAGGACAAAGCCCCAGUCUGGCUCUCCCCCAGCCUCUCAGGGGCACUGGCUGGUCACAUCCACUGAGUAUUGAUCGGUUGGACUUUAGGGAAGAGCCUCCUCCUUCCCAUUCCUUUCUGCCACCCUGGAAUGGCCACCUUAAUCGUCAUCUCCUCGGGGGGAAUACGGAAAUGUCACCAAGCUCCAUAAAGUGCUUCUCAUUCCACGACACAGUUCUGACUCUCCCUCUUGCGGUCGCACUAGUGUGGAAUUCUCGGGUGUCAAGG
B8: ENSMUSG00000090935.19|Synj2bp (ssRNA)
RNA: GGGAGUUCUACAGUCCGACGAUCGCUUCGAUAUCCGCAUGCUAAUUAUUUAGUCACGGAGGAAGAGAUCAACCUGACGAGAGGACCUUCGGGUAAAUGGCCAAGAUCUGAAGAACCUGCUGCACCAAGAUGCUGUAGACCUCUUCCGUAAUGCGGGAUGUGCUGUGUCCCUGAGAGUACAGCACAGGUUACCAGUGCAGAAUGGACCUAUAGUACAUCGAGGUGAAGGAGAGCCAAGUGGAGUUCCUGUAGCUAUGGUGCUGCUACCAGUGUUUGCCCUCACCAUGGUAGCAGUUUGGGCCUUCUCUUGCGGUCGCACUAGUGUGGAAUUCUCGGGUGUCAAGG
B9: ENSMUSG00000061578.1360|Ksr2|254:258 (ssRNA)
RNA: GGGAGUUCUACAGUCCGACGAUCGCUUCGAUAUCCGCAUGCUAAGGCAAGCAACCUUGCCAAGGCAGGCCAGACAGGACAGCCCAGCUUCCCACUCCAGACAUGUUGUUCUUACAUCUCUGACCCAGUGAUCUUUCUAGGGGUCUGUCACAUGUCCCAACAGGUGGACAGCUCUCCAAGUCACCAACCUGAGGAAAAUAUCCCUCCUUGUAAAAAGGCUUUCUCUUUGUAAAUGAUUCUGUUGCCUUUUUCUAAACACAAAGUAUAUAUACCUAUAAAUGCUAUAUAUAUUAUAUAACACAAUCUCUUGCGGUCGCACUAGUGUGGAAUUCUCGGGUGUCAAGG
B10: ENSMUSG00000029636.126|Wasf3 (ssRNA)
RNA: GGGAGUUCUACAGUCCGACGAUCGCUUCGAUAUCCGCAUGCUAUCACUUUCAUGGCUAGCCCUGAUAGCGUUGGGCACCAGUUAGCCAGGCCAUGUUCAAGCUGCCUAGAGUCUGCAGAGCUUGCAUGGCAGAGCGGCCGCAUCUGGUUCCCUCCUACUCCACCCAGUGGAAAAGAGACCUCCACGUUUUAUUUUCUGGGAUCCCUGCUCCUCUGUUCACCAGGGAGUGAGCACAGGUCAGCACCUCACCCCCCUUGCUCUGAAUCAUGGAAGCUUGGCUUUAGCUGAGAGAUGCCACCAGCUCUCUUGCGGUCGCACUAGUGUGGAAUUCUCGGGUGUCAAGG
B11: ENSMUSG00000038916.65|Soga3 (ssRNA)
RNA: GGGAGUUCUACAGUCCGACGAUCGCUUCGAUAUCCGCAUGCUAACCUUUCUUUGUUUUGCACUCUUGAGUCAUAGUUGACUGGCUGACUGUGAAAAAUGGACAAAGUCUCAUAAUUAUUCUGUAGGAAUUGAGUAUUAUUUUACACCUGGAAAAUUUCAGCUGGUUGCAUUUUCAAAUUCAUGUAGAGGCAUUAAUUAUAAGUCAAUGUAGAUGAUUUAUAAAUUAUCUCUGUUAUAAAUUAUGUAGAUUUGUAAGCAUGCUGUUACUCAUGUUAGACAAAAAGGAAAACAUCAAUGUCUAAUCUCUUGCGGUCGCACUAGUGUGGAAUUCUCGGGUGUCAAGG
B12: ENSMUSG00000061578.1302|Ksr2 (ssRNA)
RNA: GGGAGUUCUACAGUCCGACGAUCGCUUCGAUAUCCGCAUGCUAGGGAUUGGCUGUAGUUAAUUAAAAGCACCUGUCUCUGUCAUCUCUGCACCCAACUGAAUCUCCCACCCUCAAGUGUACCUCUCAGGAUAUCCCCAGGCACACGAAGAUGGAAUGGAAAGCCAGUGGGUAUCUCCCACCCACUUAGAUGCUGAUGGCCUGGGACUAUAAACAGGGACAGUUGGGUCUCCUAAGGAAUAGCUUCCAGGUCCAGGAUGCUGGCAUCUCCCAGAGAGAACUCCAUCCCCUGACCACCAAGGCCUCUCUUGCGGUCGCACUAGUGUGGAAUUCUCGGGUGUCAAGG
B13: ENSMUSG00000061578.924|Ksr2 (ssRNA)
RNA: GGGAGUUCUACAGUCCGACGAUCGCUUCGAUAUCCGCAUGCUACAUGAGCCCAGAUAGUCAAAGACUUCAGCACAAGGGUGUUUAGAGUAGGCAGUGUGGAAGUAUCAAUAAGGUUAUUGAGAUGAGGAUUUAGAAAGAUCCAUGUAUAAAAGGUCUAGAAGGAUGAAGAUCUAAAACAAGAAGACUGCAUGUUAACGCUCCUGCCACUGUUGCCCCUUCCUUUACCCUUGGCAGACAUUGCUAAUCAAUCUCAGCACAGUUUCCAACCACAGUCAUAGAACAUUUGCCACAAAGGCCCUGGACUCUUGCGGUCGCACUAGUGUGGAAUUCUCGGGUGUCAAGG

The full ranking holds about 9,900 sequences; the median of “r (bound/input frequency ratio)” is about 0.7, and the highest 2% start at about 6.5. The sample as a whole holds a higher share of the highest values than the screen did.

Sequence of TDP-43 (Q13148 whole entry): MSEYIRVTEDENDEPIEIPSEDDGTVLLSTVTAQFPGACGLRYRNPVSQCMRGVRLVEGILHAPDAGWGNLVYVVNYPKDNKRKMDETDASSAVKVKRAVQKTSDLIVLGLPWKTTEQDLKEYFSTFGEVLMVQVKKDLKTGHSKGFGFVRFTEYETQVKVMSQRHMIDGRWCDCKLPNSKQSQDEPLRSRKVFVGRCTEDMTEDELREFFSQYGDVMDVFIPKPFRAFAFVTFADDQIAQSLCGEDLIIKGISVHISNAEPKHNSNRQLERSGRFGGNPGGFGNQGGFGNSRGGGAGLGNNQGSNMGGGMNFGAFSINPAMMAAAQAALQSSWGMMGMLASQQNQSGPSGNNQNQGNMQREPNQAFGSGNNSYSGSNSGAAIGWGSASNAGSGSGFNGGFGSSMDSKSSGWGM

For the assay, the target named is TDP-43 (Homo sapiens, UniProt Q13148 1-414). The assay can be described thus: RNA Bind-n-Seq with designed 260-mer pool; 25 mM Tris-HCl, 150 mM KCl, 3 mM MgCl2, BSA (printed 500 mg/mL), 20 units/mL SUPERase IN; pH not stated; 500 nM RNA pool, 1 h, 4 C; TDP-43 5, 50, 500 nM; high values mean tight binding. The note with it: protein: recombinant; tags: SBP (GST cleaved off with PreScission; pGEX-GST-SBP). In a few lines:
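For each oligo, R gives binding as its mapped-read-normalized abundance after pulldown divided by its abundance in input. Bead-captured SBP-tagged TDP-43 (5, 50 or 500 nM) was incubated with 500 nM of an in vitro-transcribed 260-nt 3′ UTR oligo pool for 1 h at 4 °C in 25 mM Tris-HCl, 150 mM KCl, 3 mM MgCl2, BSA and SUPERase IN on streptavidin beads. Washed, biotin-eluted RNA was reverse transcribed, PCR-amplified and sequenced.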
Regarding B1, the binding signal was 0.996 R (bound/input frequency ratio).

Turning to B2, the binding signal is 0.305 R (bound/input frequency ratio).

With B3, the binding signal was 0.308 R (bound/input frequency ratio).

With B4, the binding signal was 1.85 R (bound/input frequency ratio).

As for B5, the binding signal is 1.33 R (bound/input frequency ratio).

With B6, the binding signal is 1.01 R (bound/input frequency ratio).

Take B7: the binding signal was 0.874 R (bound/input frequency ratio).

As to B8, the binding signal is 0.919 R (bound/input frequency ratio).

For the molecule B9, the binding signal is 0.201 R (bound/input frequency ratio).

With B10, the binding signal is 1.2 R (bound/input frequency ratio).

In the case of B11, the binding signal is 0.077 R (bound/input frequency ratio).

In the case of B12, the binding signal was 0.444 R (bound/input frequency ratio).

B13: the binding signal is 1.12 R (bound/input frequency ratio).

The values are drawn from PMC12864922, “TDP-43 directly inhibits mRNA accumulation in neurites through modulation of mRNA stability”.
